Results on 19 sequences are retold here after article PMC11006913.

Numbering of substitutions follows the chain as printed.

Holding throughout (test): PBM; 200 nM protein, PBS
What all share (conditions): dsDNA, one strand shown

In one assay the target is HOXC10 (Homo sapiens, UniProt Q9NYD6 254-340).
A further assay concerns the target HOXC9 (Homo sapiens, UniProt P31274 178-260).
Assay [1] addresses HOXD13 (Homo sapiens, UniProt P35453 263-343, T313R).
The target of assay [2] is HOXD13 (Homo sapiens, UniProt P35453 263-343).
Sequence of HOXD13 (Homo sapiens, UniProt P35453 263-343) (P35453 263-343): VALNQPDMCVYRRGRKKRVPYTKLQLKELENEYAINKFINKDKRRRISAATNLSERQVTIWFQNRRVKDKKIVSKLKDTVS
Assay [3] addresses HOXD13 (Homo sapiens, UniProt P35453 263-343, T313A).
Assay [4] concerns the target T1, SIX6 (Homo sapiens, UniProt O95475 114-200, L167I).
T1 sequence: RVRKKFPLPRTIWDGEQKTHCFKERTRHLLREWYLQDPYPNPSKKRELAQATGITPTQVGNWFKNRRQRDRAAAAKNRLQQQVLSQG

Assay [5] deals with T2, SIX6 (Homo sapiens, UniProt O95475 114-200, L143V).
T2 sequence: T1 sequence with L30V, I54L

For assay [6], the target named is T3, SIX6 (Homo sapiens, UniProt O95475 114-200, H141N).
T3 sequence: T1 sequence with H28N, I54L

The target in assay [7] is T4, SIX6 (Homo sapiens, UniProt O95475 114-200, T165P).
T4 sequence: T1 sequence with T52P, I54L

Assay [8] deals with T5, SIX6 (Homo sapiens, UniProt O95475 114-200, L167M).
T5 sequence: T1 sequence with I54M

In assay [9] the target is T6, SIX6 (Homo sapiens, UniProt O95475 114-200, L143M).
T6 sequence: T1 sequence with L30M, I54L

Assay [10] has as its target T7, SIX6 (Homo sapiens, UniProt O95475 114-200, L143I).
T7 sequence: T1 sequence with L30I, I54L

Assay [11] deals with T8, SIX6 (Homo sapiens, UniProt O95475 114-200, T165G).
T8 sequence: T1 sequence with T52G, I54L

Assay [12] has as its target T9, SIX6 (Homo sapiens, UniProt O95475 114-200, T139Q).
T9 sequence: T1 sequence with T26Q, I54L

The target in assay [13] is T10, SIX6 (Homo sapiens, UniProt O95475 114-200, T165A).
T10 sequence: T1 sequence with T52A, I54L

The target of assay [14] is T11, SIX6 (Homo sapiens, UniProt O95475 114-200, L167V).
T11 sequence: T1 sequence with I54V

In assay [15] the target is T12, SIX6 (Homo sapiens, UniProt O95475 114-200).
T12 sequence: T1 sequence with I54L

Assay [16] concerns the target T13, SIX6 (Homo sapiens, UniProt O95475 114-200, T165I).
T13 sequence: T1 sequence with T52I, I54L

Assay [17] deals with NKX3-2 (Homo sapiens, UniProt P78367 192-278, P234S).
Sequence of NKX3-2 (Homo sapiens, UniProt P78367 192-278, P234S) (P78367 192-278 P234S): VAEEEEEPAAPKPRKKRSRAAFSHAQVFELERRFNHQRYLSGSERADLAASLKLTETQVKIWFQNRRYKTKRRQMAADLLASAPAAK
In assay [18] the target is NKX3-2 (Homo sapiens, UniProt P78367 192-278).
Sequence of NKX3-2 (Homo sapiens, UniProt P78367 192-278) (P78367 192-278): as the sequence (P78367 192-278 P234S) above, with S43P counted along it

Sequence of HOXC10 (Q9NYD6 254-340): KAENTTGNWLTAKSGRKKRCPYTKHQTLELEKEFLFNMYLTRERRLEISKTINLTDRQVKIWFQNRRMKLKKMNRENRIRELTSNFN
Sequence of HOXC9 (P31274 178-260): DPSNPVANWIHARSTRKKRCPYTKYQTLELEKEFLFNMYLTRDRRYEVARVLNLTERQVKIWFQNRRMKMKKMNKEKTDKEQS
Sequence of HOXD13 (Homo sapiens, UniProt P35453 263-343, T313A) (P35453 263-343 T313A): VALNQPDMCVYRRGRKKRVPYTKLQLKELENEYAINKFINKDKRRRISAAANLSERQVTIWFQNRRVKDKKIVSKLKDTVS
Sequence of HOXD13 (Homo sapiens, UniProt P35453 263-343, T313R) (P35453 263-343 T313R): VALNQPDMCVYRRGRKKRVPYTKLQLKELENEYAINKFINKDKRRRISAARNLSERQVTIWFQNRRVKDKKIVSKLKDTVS

With ATTAATTG, the binding signal with HOXC10 is 12.2 upbm affinity estimate (log intensity, higher = more binding, comparable within an allelic series); with HOXC9, 12.9 upbm affinity estimate (log intensity, higher = more binding, comparable within an allelic series); with HOXD13 [1], 10.7 upbm affinity estimate (log intensity, higher = more binding, comparable within an allelic series).

As for TAATTAAA, the binding signal with HOXC10 was 12.7 upbm affinity estimate (log intensity, higher = more binding, comparable within an allelic series); with HOXC9 it was 13 upbm affinity estimate (log intensity, higher = more binding, comparable within an allelic series); with HOXD13 [1], 10.8 upbm affinity estimate (log intensity, higher = more binding, comparable within an allelic series); with HOXD13 [2], 11.8 upbm affinity estimate (log intensity, higher = more binding, comparable within an allelic series); in the assay with HOXD13 [3], 11.7 upbm affinity estimate (log intensity, higher = more binding, comparable within an allelic series).

Turning to GTAATTAC, the binding signal is 12.5 upbm affinity estimate (log intensity, higher = more binding, comparable within an allelic series) with HOXC10 and 13.1 upbm affinity estimate (log intensity, higher = more binding, comparable within an allelic series) with HOXC9.

For the sequence TAATTACA, the binding signal with HOXC10 is 12.3 upbm affinity estimate (log intensity, higher = more binding, comparable within an allelic series); in the assay with HOXC9, 12.8 upbm affinity estimate (log intensity, higher = more binding, comparable within an allelic series).

On to CCAGGTCC, for which the binding signal is 9.09 upbm affinity estimate (log intensity, higher = more binding, comparable within an allelic series) with SIX6 [4]; 8.75 upbm affinity estimate (log intensity, higher = more binding, comparable within an allelic series) in the assay with SIX6 [5]; 8.99 upbm affinity estimate (log intensity, higher = more binding, comparable within an allelic series) in the assay with SIX6 [6]; 8.71 upbm affinity estimate (log intensity, higher = more binding, comparable within an allelic series) with SIX6 [7]; 8.79 upbm affinity estimate (log intensity, higher = more binding, comparable within an allelic series) with SIX6 [8]; 9.02 upbm affinity estimate (log intensity, higher = more binding, comparable within an allelic series) with SIX6 [9]. In addition, the binding signal with SIX6 [10] was 8.99 upbm affinity estimate (log intensity, higher = more binding, comparable within an allelic series); with SIX6 [11], 9.06 upbm affinity estimate (log intensity, higher = more binding, comparable within an allelic series); in the assay with SIX6 [12], 9.28 upbm affinity estimate (log intensity, higher = more binding, comparable within an allelic series); in the assay with HOXD13 [1], 9.45 upbm affinity estimate (log intensity, higher = more binding, comparable within an allelic series); with SIX6 [13] it was 9.07 upbm affinity estimate (log intensity, higher = more binding, comparable within an allelic series); in the assay with HOXD13 [2], 9.43 upbm affinity estimate (log intensity, higher = more binding, comparable within an allelic series). The binding signal in the assay with SIX6 [14] was 9 upbm affinity estimate (log intensity, higher = more binding, comparable within an allelic series); in the assay with SIX6 [15], 9.04 upbm affinity estimate (log intensity, higher = more binding, comparable within an allelic series); with SIX6 [16], 9.08 upbm affinity estimate (log intensity, higher = more binding, comparable within an allelic series); with HOXD13 [3], 9.65 upbm affinity estimate (log intensity, higher = more binding, comparable within an allelic series).

Turning to GGCAGGCC, the binding signal was 9.41 upbm affinity estimate (log intensity, higher = more binding, comparable within an allelic series) with HOXD13 [1]; 9.41 upbm affinity estimate (log intensity, higher = more binding, comparable within an allelic series) with HOXD13 [2]; 9.35 upbm affinity estimate (log intensity, higher = more binding, comparable within an allelic series) with HOXD13 [3].

For CCCCGGCG, the binding signal with HOXC10 was 9.87 upbm affinity estimate (log intensity, higher = more binding, comparable within an allelic series).

For the sequence CAATTAAC, the binding signal in the assay with HOXC9 is 12.6 upbm affinity estimate (log intensity, higher = more binding, comparable within an allelic series); in the assay with HOXD13 [3] it was 11.6 upbm affinity estimate (log intensity, higher = more binding, comparable within an allelic series).

As to CTAATTAC, the binding signal was 11.6 upbm affinity estimate (log intensity, higher = more binding, comparable within an allelic series) in the assay with NKX3-2 [17] and 11.7 upbm affinity estimate (log intensity, higher = more binding, comparable within an allelic series) in the assay with NKX3-2 [18].

As to ACAATTAA, the binding signal was 12.2 upbm affinity estimate (log intensity, higher = more binding, comparable within an allelic series) with HOXC10 and 12.6 upbm affinity estimate (log intensity, higher = more binding, comparable within an allelic series) with HOXC9.

For GGCAATTA, the binding signal with NKX3-2 [17] was 11.8 upbm affinity estimate (log intensity, higher = more binding, comparable within an allelic series); with NKX3-2 [18], 11.9 upbm affinity estimate (log intensity, higher = more binding, comparable within an allelic series).

As to GTCAATTA, in the assay with HOXC9, the binding signal is 12 upbm affinity estimate (log intensity, higher = more binding, comparable within an allelic series).

Turning to CAATTAAA, the binding signal is 12.5 upbm affinity estimate (log intensity, higher = more binding, comparable within an allelic series) with HOXC10; 12.9 upbm affinity estimate (log intensity, higher = more binding, comparable within an allelic series) with HOXC9; 10.7 upbm affinity estimate (log intensity, higher = more binding, comparable within an allelic series) with HOXD13 [1]; 11.7 upbm affinity estimate (log intensity, higher = more binding, comparable within an allelic series) with HOXD13 [2]; 11.7 upbm affinity estimate (log intensity, higher = more binding, comparable within an allelic series) with HOXD13 [3].

Turning to ATTAATAG, the binding signal with HOXC10 is 12.2 upbm affinity estimate (log intensity, higher = more binding, comparable within an allelic series); with HOXC9, 12.6 upbm affinity estimate (log intensity, higher = more binding, comparable within an allelic series); with HOXD13 [1], 10.9 upbm affinity estimate (log intensity, higher = more binding, comparable within an allelic series); with HOXD13 [2], 11.8 upbm affinity estimate (log intensity, higher = more binding, comparable within an allelic series); with HOXD13 [3] it was 11.8 upbm affinity estimate (log intensity, higher = more binding, comparable within an allelic series).

In the case of CCCTACGG, in the assay with HOXC9, the binding signal is 9.63 upbm affinity estimate (log intensity, higher = more binding, comparable within an allelic series).

On to ACTAATTG, for which the binding signal is 11.8 upbm affinity estimate (log intensity, higher = more binding, comparable within an allelic series) in the assay with NKX3-2 [17] and 11.8 upbm affinity estimate (log intensity, higher = more binding, comparable within an allelic series) with NKX3-2 [18].

As for CCAATTAA, the binding signal with HOXD13 [1] is 10.8 upbm affinity estimate (log intensity, higher = more binding, comparable within an allelic series); with HOXD13 [2], 11.9 upbm affinity estimate (log intensity, higher = more binding, comparable within an allelic series); with HOXD13 [3], 11.8 upbm affinity estimate (log intensity, higher = more binding, comparable within an allelic series); in the assay with NKX3-2 [17], 11.7 upbm affinity estimate (log intensity, higher = more binding, comparable within an allelic series); in the assay with NKX3-2 [18], 11.8 upbm affinity estimate (log intensity, higher = more binding, comparable within an allelic series).

On to CTAATTGA, for which the binding signal is 11.5 upbm affinity estimate (log intensity, higher = more binding, comparable within an allelic series) in the assay with NKX3-2 [17] and 11.6 upbm affinity estimate (log intensity, higher = more binding, comparable within an allelic series) in the assay with NKX3-2 [18].

Consider ATCAATTA, for which, in the assay with HOXC9, the binding signal was 12.6 upbm affinity estimate (log intensity, higher = more binding, comparable within an allelic series).
